This is one part of a sample in which hits are shown more often than they occur.
GLA inh pH 4.5 = blocks human alpha-galactosidase A at pH 4.5 | purified enzyme, 4-MU-alpha-Gal fluorescence, pH 4.5 | activity change, negative = inhibition, % at 105 µM | P06280 | 230,000 tested, under 10 active;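 note: 0% = full activity with enzyme and -100% = basal without enzyme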
Target sequence (P06280 whole entry, looked up): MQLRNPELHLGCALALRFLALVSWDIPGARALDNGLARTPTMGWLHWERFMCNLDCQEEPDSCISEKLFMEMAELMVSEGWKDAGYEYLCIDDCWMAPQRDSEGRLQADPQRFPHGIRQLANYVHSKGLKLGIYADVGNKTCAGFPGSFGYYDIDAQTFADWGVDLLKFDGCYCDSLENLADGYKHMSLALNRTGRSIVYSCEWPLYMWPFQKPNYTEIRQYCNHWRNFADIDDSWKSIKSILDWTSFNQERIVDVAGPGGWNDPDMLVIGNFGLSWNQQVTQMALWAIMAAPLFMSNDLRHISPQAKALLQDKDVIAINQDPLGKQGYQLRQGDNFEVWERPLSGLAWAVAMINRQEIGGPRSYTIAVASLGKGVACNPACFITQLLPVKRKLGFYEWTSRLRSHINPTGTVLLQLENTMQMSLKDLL
GAA spleen mod = inhibits or activates alpha-glucosidase in human spleen homogenate; P10253; human spleen homogenate, 4-MU-alpha-glucoside fluorescence; Potency, µM (top dose mostly 79.9 µM), for inactives: at the top dose activity change, negative = inhibition, usual class: inhibitors; 240,000 compounds, 0.006% hits; AID 2112;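 note: potency is the fitted concentration of half-maximal effect; 0% = enzyme with vehicle and -100% = no enzyme basal signal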
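Enzyme source: human spleen homogenate, 1 ug/well. Buffer 50 mM citric acid/K phosphate pH 5.0, 0.01% Tween-20. 4-MU-alpha-glucoside 1 mM; 37 C x 40 min; NaOH/glycine stop; fluorescence.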
GLA spleen mod = inhibits or activates alpha-galactosidase in human spleen homogenate; human spleen homogenate, 4MU-alpha-Gal fluorescence, 40 min; Potency, µM (titrated, usually from 80 µM), for the others: top-dose activity change, negative = inhibition, most hits filed as inhibitors; 240,000 compounds, 0.008% hits;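 note: potency is the fitted concentration of half-maximal effect; 0% = enzyme with vehicle and -100% = no enzyme basal signal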
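Inhibition or activation of alpha-galactosidase in human spleen homogenate is scored by 4-MU fluorescence after 40 min at 37C, pH 5.0, with 1 mM substrate. AC50s come from concentration-response fitted to the Hill equation.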
GAA glycogen = inhibitors or activators of human alpha-glucosidase glycogen cleavage; P10253; recombinant GAA, glycogen substrate, Amplex Red glucose oxidase fluorescence; Potency, µM (doses to about 76.4 µM), for inactives: at the top dose activity change, negative = inhibition, usual class: inhibitors; 300,000 compounds, 0.38% hits; AID 2100;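 note: potency is the fitted concentration of half-maximal effect; 0% = full enzyme reaction and -100% = no-enzyme basal signal; the screen sought inhibitors and activators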
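Natural-substrate format: glycogen cleavage by 4 nM human enzyme, glucose read by Amplex Red coupling (Ex 573, Em 610 nm). Normalized to enzyme and no-enzyme controls.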
GAA inhib = alpha-glucosidase (human) inhibition. P10253. purified human GAA, 4-MU-alpha-glucoside fluorescence. Potency, µM (series often up to 76.9 µM), for the others: top-dose activity change, negative = inhibition, actives largely listed as inhibitors. 200,000 compounds, 0.005% hits;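 note: potency is the fitted concentration of half-maximal effect; plate controls were uninhibited enzyme wells for no effect and no-enzyme background for full effect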
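Fluorogenic assay: 4 nM human alpha-glucosidase with 400 uM 4-methylumbelliferyl-alpha-D-pyranoside in 50 mM citrate/phosphate, 0.005% Tween-20, pH 5.0, 20 min at room temperature. Compounds tested up to 77 uM; AC50 from Hill fits.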
Active calls of the source: *; ? = inconclusive; nt = not tested or not shown; [ ] = dose if it differs, or a comment. Calls come from the whole dose curve; as a rule, active = well fitted curve in the direction sought with a large enough effect; inconclusive = small, poorly fitted or top-dose-only effect, or another doubt; inactive = no such curve, though single readings can be large; an effect the other way counts as inactive or inconclusive.

SMILES	GLA inh pH 4.5	GAA spleen mod	GLA spleen mod	GAA glycogen	GAA inhib
O=C(CSc1nncs1)NCCCc1ccccc1	-5.3	3.4%	-3.3%	10µM*	?
O=C(N/N=C/c1ccccc1O)NC12CC3CC(CC(C3)C1)C2	nt	nt	nt	-5.9%	nt
Cc1ccc(Nc2nc3c([nH]2)c(=O)n(C)c(=O)n3C)cc1	-4.7	-19.0%	13.5%	19.8µM*	8.0%
COc1ccc(-n2c(=O)c3c4c(sc3n(Cc3cccc(F)c3)c2=O)CN(C(C)=O)CC4)c(OC)c1	-2.1	7.0%	3.8%	-1.0%	7.0%
CCOc1ccc(NC(=S)N(CCc2c(C)[nH]c3ccc(C)cc23)Cc2ccco2)cc1	10.1	1.8%	6.7%	35.5µM*	3.4%
Cc1ccc(-c2nnc(Nc3ccc(O)cc3)c3ccccc23)cc1S(=O)(=O)N1CCN(C)CC1	nt	nt	nt	15.8µM*	nt
C=C1CCN(C(Cc2ccccc2)C(=O)NCc2ccc(Cl)cc2)S(=O)(=O)c2ccccc21 (centres undefined)	nt	-12.4%	-0.6%	nt	nt
Cc1ccc(S(=O)(=O)NNC(=O)c2snnc2C)cc1	1.9	-0.4%	0.7%	25.1µM*	-5.0%
c1ccc(-c2nn[nH]n2)c(Nc2cccc3c2CCCC3)c1	nt	-4.5%	5.8%	nt	nt
COc1cc(-c2cc(=O)c3c(O)c(OC)c(OC)c(O)c3o2)ccc1O	-1.0	-24.9%	-1.3%	22.4µM*	nt
CC(C)=CC[C@@H](O)C1=CC(=O)c2c(O)ccc(O)c2C1=O	nt	-7.4%	-2.4%	nt	nt
O=C(NCc1ccccc1Cl)c1ccc(CS(=O)(=O)c2ccccc2)o1	nt	nt	nt	-4.3%[76.3 µM]	nt
CCCCCCC1(C)NC(=S)N(c2ccccc2)N1 (centres undefined)	3.6	-6.3%	-7.9%	?	-4.0%
NS(=O)(=O)c1ccc(NNC(=O)c2ccccc2C(=O)O)cc1	-1.1	-12.0%	-0.8%	?	nt
Nc1ccccc1Nc1cccc(C(F)(F)F)c1	0.6	nt	-2.2%	11.2µM*	-5.2%
COc1ccc(-c2nc3c(c4c2C[C@H](c2ccccc2)OC4)CN(C(=O)Nc2cccc(C#N)c2)CC3)c(C)c1	2.4	1.9%[17.4 µM]	-10.4%[17.5 µM]	nt	nt
Cc1ccc(NC(=O)CCCc2nnc3n(C)c(=O)c4sccc4n23)cc1C	nt	nt	nt	-4.1%[76.3 µM]	nt
COCCNc1c(-c2ccc(OC)cc2)nc2ccc(Cl)cn12	8.9	7.9%	4.0%	4.97µM*	7.1%
N#Cc1c(N)nc(N)nc1Nc1ccc(Br)cc1	-1.4	6.0%	-3.3%	-0.8%	0.5%
C=C[C@@H](C1=CC(=O)C(OC)=C(OC)C1=O)c1ccccc1	-1.2	-0.6%	-10.8%	nt	nt
CCOCC(=O)Nc1c(C)n(C)n(-c2ccccc2)c1=O	1.4	-0.7%	-3.9%	9.0%	?
COc1ccc(OC)c(-c2nnc3n2N=C(c2ccccc2OC)CS3)c1	nt	2.6%	-14.0%	nt	nt
Cn1c(=O)c2c(nc(N/N=C/c3ccco3)n2C)n(C)c1=O	8.2	-2.2%	4.4%	8.91µM*	?
COc1ccc(C2=Nn3c(nnc3-c3ccc(OC)cc3OC)SC2)c(OC)c1	nt	-0.8%	4.3%	nt	nt
O=C(O)c1ccccc1C(=O)NNc1ccc(Cl)cc1	9.6	-8.4%	-6.3%	11.2µM*	3.2%
SMILES	GLA inh pH 4.5	GAA spleen mod	GLA spleen mod	GAA glycogen	GAA inhib
CCCCCC1(C)NC(=S)N(c2ccccc2)N1 (centres undefined)	-3.4	-2.2%	-0.2%	35.5µM*	-4.3%
O=C(NCc1ccccc1Cl)c1ccc(CS(=O)(=O)c2ccc(Br)cc2)o1	nt	nt	nt	44.7µM*	nt
COc1ccc(NC=O)c(C(=O)CCNC(C)=O)c1	nt	9.0%	7.0%	nt	nt
Cc1ccc(-c2nc3ccccn3c2Nc2ccc3c(c2)OCCO3)o1	nt	nt	nt	4.47µM*	nt
CCOC(=O)Nc1sc(=S)n(C)c1C	-4.4	8.0%	2.7%	7.88µM*	2.5%
O=C(N/N=C/c1ccc(O)c(O)c1)NC12CC3CC(CC(C3)C1)C2	nt	nt	nt	10µM*	nt
Cc1[nH]c2ccccc2c1C(O)CN1CCN(c2cccc(C(F)(F)F)c2)CC1 (centres undefined)	?	-5.9%	28.2µM*	-17.5%	?
Cc1ccc(NC(=S)NNC(=O)c2nn(C)cc2Cl)cc1	0.7	1.7%	1.5%	14.1µM*	4.8%
COc1ccc(-n2c(=O)c3c4c(sc3n(Cc3ccc(F)cc3)c2=O)CN(C(C)=O)CC4)c(OC)c1	nt	nt	nt	56.2µM*	nt
O=C(O)c1cc(=O)c2cc(Cl)ccc2[nH]1	nt	-2.8%	9.6%	nt	nt
Oc1ccc2ccc3[nH]cnc3c2c1	0.2	6.5%	9.5%	-6.5%	-4.6%
COc1cccc(C2CC(=O)Nc3c2c(=O)[nH]c2nc4ccccc4n32)c1 (centres undefined)	nt	nt	nt	39.8µM*	nt
c1cncc(-c2nc3ccccn3c2Nc2ccc3c(c2)OCCO3)c1	-17.5	-2.3%	-5.6%	17.7%	-5.2%
Oc1ccc(N2CCN(C(c3ccncc3)c3nnnn3C3CCCC3)CC2)cc1 (centres undefined)	-0.3	-11.2%	-6.0%	12.5µM*	-7.6%
O=c1c(-c2ccc(O)cc2)coc2cc(O[C@@H]3O[C@H](CO)[C@@H](O)[C@H](O)[C@H]3O)cc(O)c12	nt	-0.4%	-3.2%	nt	nt
Nc1cnc(Nc2ccc(Br)cc2)nc1N	-11.4	-3.3%	-4.6%	7.03µM*	-2.4%
C[C@@H]1C(=O)O[C@H]2C[C@@]34[C@H]5C[C@@H](C(C)(C)C)[C@]36[C@H](OC(=O)[C@H]6O)O[C@]4(C(=O)O5)[C@]21O	nt	-1.4%	6.8%	nt	nt
Cn1nnnc1SCC(=O)NCCCc1ccccc1	-4.1	-20.2%	-0.5%	2.6%	-11.3%
Cn1sc(=O)n(Cc2ccccc2)c1=O	nt	9.8%	20.5%	nt	nt
CSc1cccc(-n2cc(-c3ccc4c(c3)OCO4)[nH]c2=O)c1	2.8	-5.8%	-16.7%	35.2µM*	-2.8%
O=C1C2C3C=CC(CC3)C2C(=O)N1/N=C/c1ccc(O)c(O)c1 (centres undefined)	-3.2	-4.1%	-0.7%	7.08µM*	-1.0%
OC[C@@H]1O[C@H](O)[C@H](O)[C@@H](O)[C@@H]1O	nt	-4.4%	-9.7%	nt	nt
COc1ccc(/C=N\NC(=O)C2=NNC(=O)C2C)cc1 (centres undefined)	9.7	-7.7%	-16.0%	28µM*	4.7%
CC[C@@H](C(=O)[C@@H](C)[C@@H](O)[C@H](C)CCc1ccc(C)c(O)c1C(=O)O)C1O[C@](CC)(C2CC[C@](O)(CC)[C@H](C)O2)C[C@@H]1C (some centres undefined)	nt	8.1%	2.3%	nt	nt
COc1c(O)c(O)c2cc(OC)c3c(OC)cc(=O)c4c5c(=O)c(OC)c(C(C)=O)c6c5c(c1CC=6C)c2c34	nt	-12.3%	5.0%	nt	nt
CC(C)[C@H](NC(=O)[C@H](CC(=O)O)NC(=O)CNC(=O)[C@@H](N)CCCN=C(N)N)C(=O)O	nt	2.6%	-5.2%	nt	nt
CCC(C)c1cc([N+](=O)[O-])cc([N+](=O)[O-])c1OC(=O)OC(C)C (centres undefined)	nt	1.4%	-2.3%	nt	nt
CN(C)/C=N/c1c(C#N)cnn1-c1ccc(F)c(Cl)c1	nt	-0.7%	-3.4%	nt	nt
